Results filed as inconclusive are left out. Where a call stands in place of a potency, no number is given. Calls of active or inactive are those of the source. Unless noted, calls follow the shape of the dose curve; as a rule, active = well fitted curve in the direction sought with a large enough effect; inconclusive = small, poorly fitted or top-dose-only effect, or another doubt; inactive = no such curve, though single readings can be large; an effect the other way counts as inactive or inconclusive.
Experiments:
[1] = target: Calcium and integrin-binding protein 1 (Homo sapiens) (UniProt Q99828); assay: Primary qHTS for Identification of Calcium Integrin Binding Protein 1 (CIB1) Competitor (AID 1508620);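 also: GST tagged CIB1 binding a fluorescein labelled alphaIIb integrin peptide tracer; top concentration of the series differs between compounds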
Sequence of Calcium and integrin-binding protein 1 (Homo sapiens) (Q99828 whole entry, looked up): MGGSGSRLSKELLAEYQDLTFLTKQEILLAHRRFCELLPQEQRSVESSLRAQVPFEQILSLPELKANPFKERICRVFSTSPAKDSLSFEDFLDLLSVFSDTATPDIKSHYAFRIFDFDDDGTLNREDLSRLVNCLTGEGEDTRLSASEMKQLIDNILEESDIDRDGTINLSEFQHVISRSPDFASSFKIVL
Method in brief: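 CIB1-GST (1 uM final) and compound incubated 15 min at room temperature before adding FITC-alphaIIb peptide tracer (100 nM final). Competition for binding read by fluorescence polarization (ex 480, em 540) after another 15 min at room temperature.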

[2] = Primary qHTS for small molecule stabilizers of the endoplasmic reticulum resident proteome: Secreted ER Calcium Modulated Protein (SERCaMP) assay (AID 1508630)
Method in brief: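 GLuc-SERCaMP-expressing SH-SY5Y cells, pretreated 16 h with compound, are challenged with thapsigargin to empty ER calcium stores; after 4 h, coelenterazine is added directly to the medium and luminescence is imaged.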

[3] = A High-Content qHTS Against Drug Library for the Identification of Small Molecules that Inhibit DYT1 Early Onset Primary Dystonia-Associated Cell Pathology (AID 1645839; calls by dose curve; also: series mostly up to about 46 µM)
Method in brief: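 In this high-content image screen, delE TorsinA mislocalization in inducible Flp-In 293 cells is scored as %pathology, with cell count serving as the counterscreen. Compound exposure lasts 48 h under tetracycline induction in reduced-serum medium.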

[4] = target: Cytochrome P450 2D6 (Homo sapiens) (UniProt P10635); assay: Cytochrome P450 family 2 subfamily D member 6 (CYP2D6) small molecule antagonists: luciferase biochemical (cell-free) qHTS assay (AID 1645840; active = well fitted curve in the direction sought with a large enough effect in the repeat runs; an effect the other way counts as inactive or inconclusive; also: nearly all actives have a fitted effect of over 55% in size; also: potency is read from the fitted curve at half-maximal effect)
Sequence of Cytochrome P450 2D6 (Homo sapiens) (P10635 whole entry, looked up): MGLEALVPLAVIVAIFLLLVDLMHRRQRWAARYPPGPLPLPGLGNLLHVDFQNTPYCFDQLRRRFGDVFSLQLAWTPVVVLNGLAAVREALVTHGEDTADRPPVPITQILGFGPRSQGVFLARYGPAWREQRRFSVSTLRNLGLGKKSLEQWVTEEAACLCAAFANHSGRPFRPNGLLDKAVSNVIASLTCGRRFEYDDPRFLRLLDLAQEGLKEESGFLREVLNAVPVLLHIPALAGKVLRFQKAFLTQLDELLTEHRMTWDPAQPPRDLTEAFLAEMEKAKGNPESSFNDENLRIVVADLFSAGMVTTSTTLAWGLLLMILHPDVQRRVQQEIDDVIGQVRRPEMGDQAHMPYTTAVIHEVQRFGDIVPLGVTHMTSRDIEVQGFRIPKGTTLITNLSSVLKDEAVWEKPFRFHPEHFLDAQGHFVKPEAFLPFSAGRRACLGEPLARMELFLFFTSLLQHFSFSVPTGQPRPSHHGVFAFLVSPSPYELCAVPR
Method in brief: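 P450-Glo luminescent screen: recombinant CYP2D6 enzyme–proluciferin substrate mix preincubated with compound 10 min at room temperature, then NADPH regeneration added for 1 h at room temperature. Detection reagent added for 20 min; luciferin light read as relative luminescence units.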

[5] = target: Cytochrome P450 2C9 (Homo sapiens) (UniProt P11712); assay: Cytochrome P450 family 2 subfamily C member 9 (CYP2C9) small molecule antagonists: luciferase biochemical (cell-free) qHTS assay (AID 1645842; active = well fitted curve in the direction sought with a large enough effect in the repeat runs; an effect the other way counts as inactive or inconclusive; also: nearly all actives have a fitted effect of over 55% in size; also: potency is read from the fitted curve at half-maximal effect)
Sequence of Cytochrome P450 2C9 (Homo sapiens) (P11712 whole entry, looked up): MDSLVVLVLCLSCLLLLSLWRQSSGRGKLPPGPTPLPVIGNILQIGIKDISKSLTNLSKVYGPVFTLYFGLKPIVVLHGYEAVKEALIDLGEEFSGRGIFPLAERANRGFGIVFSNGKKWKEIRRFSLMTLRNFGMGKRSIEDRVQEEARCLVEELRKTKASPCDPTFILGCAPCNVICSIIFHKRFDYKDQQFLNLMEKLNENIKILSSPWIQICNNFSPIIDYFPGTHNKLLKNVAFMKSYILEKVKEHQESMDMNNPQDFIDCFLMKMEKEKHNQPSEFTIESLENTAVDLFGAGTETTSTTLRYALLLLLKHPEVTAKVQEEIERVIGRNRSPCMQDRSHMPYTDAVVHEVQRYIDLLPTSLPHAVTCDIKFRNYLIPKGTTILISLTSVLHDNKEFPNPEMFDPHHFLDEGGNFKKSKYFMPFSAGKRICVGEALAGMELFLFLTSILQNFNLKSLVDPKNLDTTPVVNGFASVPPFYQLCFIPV
Method in brief: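 Luminescence, after 20 min with luciferin detection reagent, reflected CYP2C9 turnover during a 1 h NADPH-driven reaction at 37C. Enzyme-substrate mix contained 0.4% bovine serum albumin and was preincubated with compound 10 min at room temperature.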

[6] = Primary qHTS for inhibitors of nuclear receptor binding SET domain protein 2 (NSD2) in an isogenic RCH-ACV NSD2 p.E1099K mutant (9B) (AID 1645876); also: nearly all actives have a fitted effect of over 70% in size; also: potency is read from the fitted curve at half-maximal effect
[7] = Primary qHTS for inhibitors of nuclear receptor binding SET domain protein 2 (NSD2) in an RCH-ACV wild type WT cells (2C) (AID 1645877); also: nearly all actives have a fitted effect of over 70% in size; also: potency is read from the fitted curve at half-maximal effect
[8] = Confirmatory qHTS for small molecule stabilizers of the endoplasmic reticulum resident proteome: Secreted ER Calcium Modulated Protein (SERCaMP) assay (AID 1508628);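 also: SH-SY5Y cells given compound 16 h then thapsigargin 100 nM for 4 h; series mostly up to about 76 µM; nearly all actives have a fitted effect of over 40% in size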
Method in brief: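 We seeded SH-SY5Y-GLuc-SERCaMP cells, added compounds (three concentrations in the primary run, eleven up to 76.6 uM in confirmation), incubated 16 h, depleted ER calcium with thapsigargin, and read luciferase 4 h later.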

[9] = Cell Viability qHTS for small molecule stabilizers of the endoplasmic reticulum resident proteome (AID 1508629); details: cell viability counter-screen, 100 nM thapsigargin for final 4 h;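 also: potency is read from the fitted curve at half-maximal effect; compound exposure about 46 h in total before the viability read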
[10] = Counterscreen qHTS for small molecule stabilizers of the endoplasmic reticulum resident proteome: GLuc-NoTag assay (AID 1508627);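 also: SH-SY5Y cells given compound then 100 nM thapsigargin to empty ER calcium; series mostly up to about 76 µM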
Method in brief: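 Luminescence of Gaussia luciferase secreted into the medium (coelenterazine, 0.07x final, unlysed cells) was the read-out. Human SH-SY5Y neuroblastoma cells constitutively secreting untagged GLuc received compound for 19 h, then 100 nM thapsigargin for 4 h.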

Row | Compound | Potency [1] | Potency [2] | Potency [3] | Potency [4] | Potency [5] | Potency [6] | Potency [7] | Potency [8] | Potency [9] | Potency [10]
1 | O=C(CCCCCCCCC#CI)Oc1ccccc1 | inactive | inactive | inactive | 5.42 µM (active) | 16.2 µM (active) | – | – | – | – | –
2 | COc1ccc2nc(SCc3ncc(C)c(OC)c3C)[nH]c2c1 | inactive | inactive | – | 12.3 µM (active) | inactive | – | – | – | – | –
3 | Nc1c2ccccc2nc2ccccc12 | inactive | inactive | inactive | 17.4 µM (active) | inactive | 3.76 µM (active) | 4.22 µM (active) | – | – | –
4 | CN1CCCN(C(c2ccccc2)c2ccc(Cl)cc2)CC1 (stereo unspecified) | inactive | – | – | 0.0776 µM (active) | inactive | – | 16.8 µM (active) | inactive | 25.1 µM (active) | –
5 | Cc1c(N)cccc1C(F)(F)F | inactive | inactive | inactive | inactive | inactive | inactive | inactive | – | – | –
6 | CN1CCC(Nc2ncc3ncnc(Nc4ccc(F)c(Cl)c4)c3n2)CC1 | inactive | – | – | 15.5 µM (active) | inactive | 15 µM (active) | 11.9 µM (active) | inactive | – | inactive

Source: PubChem BioAssay (NCATS)
